A selection follows.
aSyn 5UTR act = Activators working through SNCA 5'UTR binding (MLPCN); activity score, % (tested at 7.5 µM), hits read low; actives 7.1% (n = 300,000); AID 1814; alpha-synuclein 5'UTR reporter, activators screen; in the data active means activity score below about -60%
Active calls of the source: *.

SMILES	aSyn 5UTR act
N#Cc1c(/N=C/c2ccc(-c3ccccc3C(=O)O)o2)sc2c1CCCC2	-77.5*
COc1cccc(C2=CC(c3ccc(OC)c(OC)c3OC)n3nnnc3N2)c1 (stereo not drawn)	-66.7*
COc1ccc(C2=NN(C(C#N)c3ccc(OC)c(OC)c3)C(c3ccccc3)C2)cc1 (stereo not drawn)	-172.2*
CC(/C=N/NC(=O)Cc1cccn1C)=C\c1ccccc1	-118.4*
CCCC(=O)N1CCN(c2nc3ccc(Br)cc3s2)CC1	-141.5*
Cc1ccc(NC(=O)N2C(=O)C3(OCCO3)c3ccccc32)cc1	-164.5*
O=C(Nc1ncc(Cc2ccccc2Cl)s1)C1CCCO1 (stereo not drawn)	-89.3*
Cc1cc(=O)oc2cc(NC(=O)c3c(Cl)cnn3C)ccc12	-76.1*
COc1ccc(NC(=O)COC(=O)c2c(F)cccc2Cl)cc1OC	-110.3*
O=C(CSCC(=O)N1CCOCC1)Nc1nc(-c2ccc3c(c2)OCO3)cs1	-131.1*
CC[n+]1c(/C=C/N(C)c2ccccc2)n(-c2ccccc2)c2ccc(-c3nc4ccccc4s3)cc21	120.4
COc1ccccc1NC(=O)Nc1ccc2c(c1)nnn2C	-96.4*
CCOc1ccc2nc(NC(=O)Nc3ccccc3)sc2c1	-131.1*
CCc1cc2c(N=Nc3c(O)[nH]c4ccccc34)ncnc2s1	-62.1*
Cc1cc(NC(=O)C(Cl)c2ccccc2)no1 (stereo not drawn)	-74.0*
Cn1ccnc1SCC(=O)Nc1nc2ccccc2s1	-124.7*
N#Cc1c(NC(=O)CSc2ncn[nH]2)sc2c1CCCCC2	82.5
C=CCNc1nc(-c2ccc(O)c(C(N)=O)c2)cs1	-77.9*
COC(=O)C1=C(O)/C(=C\c2cc(C)n(-c3ccccc3C)c2C)N=C1C	-81.7*
O=C(NCCc1ccccc1)c1ccccc1NC(=O)C1CCCCC1C(=O)O (stereo not drawn)	-146.3*
CCCc1nnc(NC(=O)C23CC4CC(CC(C4)C2)C3)s1	-117.6*
COc1ccc(/C=C2\C(=O)NCC(=O)N2Cc2ccccc2)cc1	-61.8*
C=CCn1cccc(C(=O)Nc2ccc(C)c(Cl)c2)c1=O	-139.7*
O=C(NCc1cccs1)c1cc(-c2ccccc2)on1	-111.9*
c1ccc2nc(-c3ccc(-n4ccnc4)cc3)ccc2c1	-223.8*
SMILES	aSyn 5UTR act
O=Nc1ccc(O)c2ncccc12	-235.5*
Cc1cc(-c2sccc2Br)nc(-n2cccc2)n1	-86.8*
Nc1ccc(-c2cc3ccccc3oc2=O)cc1	106.4
CS(=O)c1ccccc1-c1nc(-c2cccc(Cl)c2)no1 (stereo not drawn)	-143.8*
COC(=O)c1ccc(CN2C(=O)NC(Cc3c[nH]c4ccccc34)C2=O)cc1 (stereo not drawn)	-95.5*
Cc1cc(NC(=O)/C=C/c2ccccc2)no1	-156.2*
CC(=O)c1c(C)[nH]c(C(=O)Nc2cccc(C(F)(F)F)c2)c1C	-99.7*
COc1ccc(C(=O)NC(=S)NC(C)C)cc1Br	-69.9*
CSc1nc(-c2ccccc2)nc(NC(C)=O)c1C(C)=O	-62.5*
COc1ccc(C)c2sc(N(CCCN(C)C)C(=O)c3ccc(S(=O)(=O)N4CCc5ccccc5C4)cc3)nc12	91.1
CCn1ccnc1CNC(=O)c1ccc2oc(CCCc3ccccc3)nc2c1	-75.5*
CC(C)C(=O)NNc1nc2ccccc2s1	-73.0*
O=C(CCN1CCc2ccccc21)c1ccc2c(c1)OCCO2	-154.7*
CC(C)Cc1nnc(NC(=O)C23CC4CC(CC(C4)C2)C3)s1	-102.5*
CCC(=O)Nc1cccc(NC(=S)NC(=O)c2ccccc2C)c1	-112.9*
Cc1[nH]c2ccccc2c1/C=N/Nc1ccccn1	-100.5*
O=C(NNC(=S)Nc1ccccc1)c1ccc(O)cc1	-131.3*
CC(=O)c1c(C)[nH]c(C(=O)Nc2ccc(C)c(C)c2)c1C	-88.0*
COc1cc(OC)c(C(=O)Nc2ccc3ccccc3c2)cc1OC	-232.1*
Cc1ccc(C2CCN(C(=S)NC(C)(C)C)C2)cc1 (stereo not drawn)	-92.9*
Cc1ccc(-c2cc(-c3c(C)nn(C)c(=O)c3N)[nH]n2)cc1	-109.6*
CC(C)COC(=O)/C(C#N)=C/c1cn(Cc2ccccc2)c2ccccc12	79.5
Cc1cc(N2CCOCC2)nc(SCC(=O)c2ccccc2)n1	-93.6*
COc1ccc(Cn2c(C3CC3)nc3ccc(NC(=O)c4cccnc4)cc3c2=O)cc1	-176.2*
COC(=O)Nc1nnc(-c2ccc(OC)cc2)s1	-76.2*
SMILES	aSyn 5UTR act
Cc1cc(C)n2nc(C(=O)NCCc3ccccc3)nc2n1	-72.0*
COc1ccc(Cl)cc1C(=O)Nc1ccc2c(c1)OCCO2	-103.6*
Cc1sc2ncnc(N/N=C/c3ccc(O)cc3)c2c1C	-63.6*
Cc1ccc(-c2nnc(SCC(=O)Nc3ccccc3F)o2)cc1	92.1
CC(C)c1cc2cc3ccc(=O)oc3cc2o1	-95.9*
O=[N+]([O-])c1ccc2nc(-c3ccccc3)[nH]c2c1	-121.4*
COc1ccc(OC(=O)c2ccc(Cl)cc2)c(C(C)=O)c1	-77.6*
Cn1c(=O)c(C(=O)NCC2CCCO2)c(O)c2ccccc21 (stereo not drawn)	-67.4*
COc1ccccc1/C=N/NC(=O)c1nnn(-c2nonc2N)c1-c1cccs1	-80.1*
Cn1nnnc1N=N/C(=N/Nc1ccccc1)c1ccccc1	103.6

Assay outcomes deposited in PubChem BioAssay by Broad Institute.
